Experimental findings from PubChem BioAssay are described below.

Unmarked numbers belong to inactive results. Records with an inconclusive call do not appear. The source made the active and inactive calls.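 The calls were made as follows, unless noted: active = cell viability at or below a set limit in both duplicate runs, the limit being the all-compound median minus 4 SD (cut at about 23% in these data, passing the limit was not always enough); inconclusive = no clear call, values can overlap the other calls; inactive = the rest.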

The first experiment is described as follows: viability gain of MRP-1-high H69AR cells under doxorubicin, pilot screen, MRP-1 activator project, CellTiter-Glo, duplicate (AID 807;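 active = viability increase at or above a cutoff of the median across tested compounds plus 3 SD, cut at about 8.5% in these data, passing the limit was not always enough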;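 also: compound pretreatment 18-22 h then 72 h combined with doxorubicin; 0% = doxorubicin alone and 100% = vehicle without doxorubicin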). The conditions noted are these: H69AR viability with doxorubicin, CellTiter-Glo luminescence; at 10 µM; hits give high values.
For `COc1ccc(C(=O)NCc2nnc(SC)n2C2CCCCC2)cc1`, the viability increase was -1.51%.

In the case of `Oc1ccc(Cl)cc1-c1cc(-c2ccccc2)n[nH]1`, the viability increase was -7.82%.

In the case of `O=C(CCCn1c(=O)c2sccc2n(Cc2cc(=O)n3ccccc3n2)c1=O)NCc1ccco1`, the viability increase was -1.87%.

Regarding `COC(=O)c1cn(NC(=O)C2CCCO2)c(=O)c2ccccc12` (stereo not given), the viability increase is -0.57%.

As for `CCN(CC)CCCNC(=O)c1cn(C)c2ccc(S(=O)(=O)N(C)C)cc2c1=O`, the viability increase was -0.44%.

For the compound `Cc1nnc(SCCn2c(N3CCC(Cc4ccccc4)CC3)nc3c2c(=O)[nH]c(=O)n3C)s1`, the viability increase was -4.95%.

As for `O=C(C(Cc1ccccc1)n1cccc1)N1CCCCCC1` (stereo not given), the viability increase was -2.42%.

Regarding `O=C(Cn1nc(Cc2ccncc2)c2ccccc2c1=O)N1CCN(C(=O)c2ccco2)CC1`, the viability increase is -1.96%.

On to `COc1ccc(-c2nc(CS(=O)CC(=O)NCc3ccccn3)c(C)o2)cc1` (stereo not given), for which the viability increase is -1.58%.

Regarding `CCn1c(SCC(=O)Nc2ccc(Cl)cc2)nnc1C1CC1`, the viability increase is -4.1%.

With `CCOC(=O)CN(C(=O)c1ccccc1)c1ccccc1C`, the viability increase was -0.66%.

Turning to `COC(=O)Cc1cc(=O)[nH]c(Nc2nc3ccccc3o2)n1`, the viability increase is -2.4%.

Regarding `COc1ccc(C2CC(c3cccc(C)c3)n3ncnc3N2)cc1` (stereo not given), the viability increase is -1.57%.

As for `CC1CCCCN1CCNC(=O)C1CCN(S(=O)(=O)c2cccc3cccnc23)CC1` (stereo not given), the viability increase is -3.57%.

In the case of `CCCCSc1nc(CCC)cc(=O)[nH]1`, the viability increase is -1.29%.

For `CC1(C)CC(=O)C2=C(C1)NC(=O)CC2c1ccc(N(CCC#N)CCC#N)cc1` (stereo not given), the viability increase was 0.18%.

With `Cc1cccc(OCC(=O)N2CCN(C(=O)Cc3ccccc3)CC2)c1`, the viability increase is -2.39%.

On to `O=C1CC(c2cccnc2)c2cc3c(cc2N1)OCO3` (stereo not given), for which the viability increase is -1.75%.

`CCc1nn(CC(=O)NCCCN2CCc3ccccc3C2)c(=O)c2cc3sccc3n12`: the viability increase was -4.54%.

Consider `Cc1ccc(-c2nc3cc(NC(=O)C(C)C)ccc3o2)cc1`, for which the viability increase was -5.7%.

Turning to `CC(CC(=O)NC1CCSC1=O)c1ccccc1` (stereo not given), the viability increase was 2.46%.

Regarding `COc1ccc(C2CC(c3ccc(OC)cc3)n3nc(N)nc3N2)cc1` (stereo not given), the viability increase is 0.09%.

`COC(=O)COc1cccc(NC(=O)COc2ccccc2)c1`: the viability increase was -0.74%.

Consider `COc1ccc(OCCSc2nc3ccccc3n2CC(=O)O)cc1`, for which the viability increase was -0.98%.

For the compound `Cc1cccnc1-n1c(CCN2C(=O)c3ccccc3C2=O)nc2ccccc2c1=O`, the viability increase was -2.01%.

With `CC(=O)N(c1ccc(Br)cc1)C1C=CS(=O)(=O)C1` (stereo not given), the viability increase is -0.84%.

As for `Cc1ccccc1Cn1cc(/C=N/n2cnnc2)c2ccccc21`, the viability increase is -4.78%.

Turning to `CCOC(=O)N1CCN(c2cc(=O)n(-c3ccccc3Cl)c(=O)[nH]2)CC1`, the viability increase is 1.69%.

In the case of `CCCCN(C)Cc1c(O)ccc2c(-c3ccccc3)cc(=O)oc12`, the viability increase was -2.64%.

With `CCCCn1c(CN2CCN(c3ccc(F)cc3)CC2)nc2c1c(=O)n(C)c(=O)n2C`, the viability increase is -0.4%.

With `CCn1c(SCC(=O)Nc2cccc(C)c2)nc2c(c1=O)SC(C)C2` (stereo not given), the viability increase was -3.09%.

With `COc1cccc(C2CC(c3ccc(C)cc3)n3nc(N)nc3N2)c1` (stereo not given), the viability increase was -1.45%.

Turning to `Cc1cc(C)cc(N(CC(=O)Nc2cccc(C)n2)S(=O)(=O)c2c(C)noc2C)c1`, the viability increase was -4.06%.

With `Cc1noc(C)c1S(=O)(=O)N1CCN(Cc2ccc3c(c2)OCO3)CC1`, the viability increase is -0.42%.

For `Cn1c(C(=O)NCCCN2CCCCCC2)cc2c(=O)n(C)c3ccccc3c21`, the viability increase is -4.55%.

Take `CS(=O)(=O)N(Cc1ccco1)CC(O)Cn1c2ccccc2c2ccccc21` (stereo not given): the viability increase was -4.51%.

On to `CC(=O)Nc1ccc(S(=O)(=O)Nc2nc3c(s2)CCCC3)cc1`, for which the viability increase is -1.41%.

Turning to `CCOC(=O)C(CC)Sc1ncnc2nc[nH]c12` (stereo not given), the viability increase was -1.92%.

For the compound `COc1cc2c(cc1OC)-c1nnc(C)n1C1(CCCC1)C2`, the viability increase was -2.69%.

On to `Nc1nc2n(n1)C(c1cccc(Br)c1)CC(c1ccccc1)N2` (stereo not given), for which the viability increase is -1.81%.

A further experiment is described as follows: growth suppression of beta-catenin knockout HCT116, pilot screen, human colon tumor cells (AID 823).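 Also: 0% = wells killed by 20 µM Hyamine and 100% = untreated DMSO cell wells.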 The conditions noted are these: CellTiter-Glo, 60 h, at 10 µM, hits give low values.
On to `COc1ccc(C(=O)NCc2nnc(SC)n2C2CCCCC2)cc1`, for which the viability is 99.8%.

`Oc1ccc(Cl)cc1-c1cc(-c2ccccc2)n[nH]1`: the viability is 16% (active).

As to `O=C(CCCn1c(=O)c2sccc2n(Cc2cc(=O)n3ccccc3n2)c1=O)NCc1ccco1`, the viability is 91.3%.

As for `COC(=O)c1cn(NC(=O)C2CCCO2)c(=O)c2ccccc12` (stereo not given), the viability was 91.2%.

As for `CCN(CC)CCCNC(=O)c1cn(C)c2ccc(S(=O)(=O)N(C)C)cc2c1=O`, the viability was 101%.

`Cc1nnc(SCCn2c(N3CCC(Cc4ccccc4)CC3)nc3c2c(=O)[nH]c(=O)n3C)s1`: the viability is 78.6%.

With `O=C(C(Cc1ccccc1)n1cccc1)N1CCCCCC1` (stereo not given), the viability was 95.3%.

Regarding `O=C(Cn1nc(Cc2ccncc2)c2ccccc2c1=O)N1CCN(C(=O)c2ccco2)CC1`, the viability was 106%.

With `COc1ccc(-c2nc(CS(=O)CC(=O)NCc3ccccn3)c(C)o2)cc1` (stereo not given), the viability is 95.9%.

For the compound `CCn1c(SCC(=O)Nc2ccc(Cl)cc2)nnc1C1CC1`, the viability was 102%.

As to `CCOC(=O)CN(C(=O)c1ccccc1)c1ccccc1C`, the viability was 91.8%.

As to `COC(=O)Cc1cc(=O)[nH]c(Nc2nc3ccccc3o2)n1`, the viability was 102%.

`COc1ccc(C2CC(c3cccc(C)c3)n3ncnc3N2)cc1` (stereo not given): the viability is 100%.

On to `CC1CCCCN1CCNC(=O)C1CCN(S(=O)(=O)c2cccc3cccnc23)CC1` (stereo not given), for which the viability is 101%.

Take `CCCCSc1nc(CCC)cc(=O)[nH]1`: the viability is 99.6%.

Take `CC1(C)CC(=O)C2=C(C1)NC(=O)CC2c1ccc(N(CCC#N)CCC#N)cc1` (stereo not given): the viability is 91.5%.

Turning to `Cc1cccc(OCC(=O)N2CCN(C(=O)Cc3ccccc3)CC2)c1`, the viability is 85.4%.

Turning to `O=C1CC(c2cccnc2)c2cc3c(cc2N1)OCO3` (stereo not given), the viability is 105%.

For `CCc1nn(CC(=O)NCCCN2CCc3ccccc3C2)c(=O)c2cc3sccc3n12`, the viability was 78.9%.

Regarding `Cc1ccc(-c2nc3cc(NC(=O)C(C)C)ccc3o2)cc1`, the viability is 82.6%.

In the case of `CC(CC(=O)NC1CCSC1=O)c1ccccc1` (stereo not given), the viability is 96.5%.

As to `COc1ccc(C2CC(c3ccc(OC)cc3)n3nc(N)nc3N2)cc1` (stereo not given), the viability was 105%.

In the case of `COC(=O)COc1cccc(NC(=O)COc2ccccc2)c1`, the viability was 97.2%.

Regarding `COc1ccc(OCCSc2nc3ccccc3n2CC(=O)O)cc1`, the viability is 99.6%.

For `Cc1cccnc1-n1c(CCN2C(=O)c3ccccc3C2=O)nc2ccccc2c1=O`, the viability is 102%.

`CC(=O)N(c1ccc(Br)cc1)C1C=CS(=O)(=O)C1` (stereo not given): the viability is 107%.

Consider `Cc1ccccc1Cn1cc(/C=N/n2cnnc2)c2ccccc21`, for which the viability was 67.8%.

Consider `CCOC(=O)N1CCN(c2cc(=O)n(-c3ccccc3Cl)c(=O)[nH]2)CC1`, for which the viability was 96.8%.

For the compound `CCCCN(C)Cc1c(O)ccc2c(-c3ccccc3)cc(=O)oc12`, the viability was 91%.

For `CCCCn1c(CN2CCN(c3ccc(F)cc3)CC2)nc2c1c(=O)n(C)c(=O)n2C`, the viability is 80.3%.

As for `CCn1c(SCC(=O)Nc2cccc(C)c2)nc2c(c1=O)SC(C)C2` (stereo not given), the viability is 95.1%.

In the case of `COc1cccc(C2CC(c3ccc(C)cc3)n3nc(N)nc3N2)c1` (stereo not given), the viability was 103%.

With `Cc1cc(C)cc(N(CC(=O)Nc2cccc(C)n2)S(=O)(=O)c2c(C)noc2C)c1`, the viability is 73.4%.

In the case of `Cc1noc(C)c1S(=O)(=O)N1CCN(Cc2ccc3c(c2)OCO3)CC1`, the viability is 95.3%.

Take `Cn1c(C(=O)NCCCN2CCCCCC2)cc2c(=O)n(C)c3ccccc3c21`: the viability is 76.1%.

As for `CS(=O)(=O)N(Cc1ccco1)CC(O)Cn1c2ccccc2c2ccccc21` (stereo not given), the viability is 72.2%.

With `CC(=O)Nc1ccc(S(=O)(=O)Nc2nc3c(s2)CCCC3)cc1`, the viability is 95.1%.

Consider `CCOC(=O)C(CC)Sc1ncnc2nc[nH]c12` (stereo not given), for which the viability is 97.5%.

Take `COc1cc2c(cc1OC)-c1nnc(C)n1C1(CCCC1)C2`: the viability was 100%.

For `Nc1nc2n(n1)C(c1cccc(Br)c1)CC(c1ccccc1)N2` (stereo not given), the viability is 97.1%.
